The list is not random: actives were taken first. Their share in the collection is about 3.4%.
GPR151 ag = activates the human receptor GPR151; Q8TDV0; PathHunter beta-arrestin GPR151 cells, luminescence; activation, % at 11.2 µM; 650,000 tested, 1% active; AID 1508602; in the data active means activation above about 4.9%;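 further: 0% = median of compound wells and 100% = cells with positive control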
FBW7 activator = human FBW7 E3 ligase activation, primary screen; normalized activity (activation), % at 26.1 µM; AID 1259310; AlphaScreen FBW7–phospho-cyclin E peptide binding, activator screen; 650,000 tested, 0.13% active; in the data active means normalized activity above about 1.9%;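 further: purified mutant Fbw7 with reduced substrate affinity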
TEAD-YAP inh = TEAD-YAP interaction inhibition; 640,000 tested, 1.4% active; HEK-TIYL cells, TEAD-Gal4/YAP UAS-luciferase luminescence; inhibition, % at 9.12 µM; in the data active means inhibition above about 32%;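 further: 0% = median of test compound wells and 100% = reference inhibitor wells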
MITF primary = inhibitors of human MITF | O75030 | AlphaScreen MITF homodimerization, bead proximity signal | inhibition, % at 2.6 µM | 650,000 tested, 0.91% active; in the data active means inhibition above about 50%;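 further: 0% = vehicle wells with protein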
Target sequence (O75030 whole entry, looked up): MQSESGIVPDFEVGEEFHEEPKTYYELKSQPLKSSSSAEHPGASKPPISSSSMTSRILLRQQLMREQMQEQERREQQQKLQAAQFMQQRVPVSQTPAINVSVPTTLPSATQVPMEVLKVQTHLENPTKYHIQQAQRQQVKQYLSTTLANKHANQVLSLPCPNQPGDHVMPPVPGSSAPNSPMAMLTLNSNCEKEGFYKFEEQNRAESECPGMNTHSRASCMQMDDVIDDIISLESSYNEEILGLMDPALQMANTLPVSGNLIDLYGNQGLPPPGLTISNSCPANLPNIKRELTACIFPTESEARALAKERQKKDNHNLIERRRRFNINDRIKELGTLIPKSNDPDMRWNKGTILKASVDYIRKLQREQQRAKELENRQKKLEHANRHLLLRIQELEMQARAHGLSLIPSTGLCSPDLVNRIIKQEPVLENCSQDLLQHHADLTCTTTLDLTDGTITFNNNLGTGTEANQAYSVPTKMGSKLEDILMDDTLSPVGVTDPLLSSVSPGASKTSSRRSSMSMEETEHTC
GPR151 confirm = confirmation of human GPR151 activators | shares compounds with GPR151 ag | GPR151 PathHunter beta-arrestin cells, luminescence, 90 min; % of EA-reagent control over plate median | activation, % at 11.2 µM | 6,700 tested, under 10 active | AID 1508609;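 active means mean percent activation across replicates above the confirmation screen cutoff of 4.91%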
GPR119 counter = counter-screen for GPR151 activators: effect on human GPR119; shares compounds with GPR151 ag; GPR119 PathHunter beta-arrestin cells, luminescence, 90 min; 0 = compound-well median, 100 = enzyme-acceptor control; activation, % at 11.2 µM; 6,700 tested, 0.3% active; AID 1508611;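 active means mean percent activation in the counterscreen above 29.09%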;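 further: counterscreen on off-target GPR119 to flag nonselective hits from the GPR151 activator screen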
The depositor's hits bear a star; nt = not tested or not shown; ! = not confirmed by another sample.

SMILES | GPR151 ag | FBW7 activator | TEAD-YAP inh | MITF primary | GPR151 confirm | GPR119 counter
CN(C)CCn1c2ccccc2n2cc(-c3ccc(-c4ccccc4)cc3)nc12 | -1 | 1 | -7 | 0 | nt | nt
CS(=O)(=O)N(CC(N)=O)c1ccc(Cl)cc1Cl | -2 | 1 | 4 | 9 | nt | nt
Cn1c2ccccc2c2nnc(SCC(=O)c3ccccc3)nc21 | 5.5* | 0 | 1 | -17 | 0 | -3
CC(Oc1ccc(C(C)(C)C)cc1)C(=O)NC1CCS(=O)(=O)C1 (stereo not given) | 5.2* | 0 | 3 | -13 | 0 | -7
O=C(c1ccc(CN2C(=O)CCn3nccc32)cc1)N1CCOCC1 | 7.2* | 0 | -2 | 1 | 0 | -9
CC(C)CCn1c(-c2ccccc2)nc2ccccc21 | 8.6* | 0 | 7 | -11 | 0 | 1
O=C(CN(CCc1ccccc1)S(=O)(=O)c1cc(Cl)ccc1Cl)N1CCCC1 | 18* | 0 | -3 | 21 | 0 | -13
CC(C)Oc1ccc(C2CC(=O)NC(=O)C2)cc1 | 6.7* | 1 | 0 | 24 | 0 | 13
Cc1cccc(NC(=O)c2ccc(NCCc3ccccc3)c([N+](=O)[O-])c2)c1 | 6.6* | 0 | 6 | 10 | -1 | -4
Cc1ccc(S(=O)(=O)N2C(=O)CCC2C(=O)O/N=C(\N)c2ccccc2)cc1 (stereo not given) | 8.4* | 0 | -10 | 5 | 0 | -4
COc1ccccc1N(CC(=O)Nc1ccccc1C(=O)NCC(C)C)S(C)(=O)=O | 13* | 0 | 7 | 3 | -1 | -7
Oc1ccc(C2CNCCc3c2cc(O)c(O)c3Cl)cc1 (stereo not given) | 6.6*! | 1 | -12 | -17 | 0 | 1
Cc1cccc(Nc2nc(N3CCCC3)nc(N3CCCC3)n2)c1 | 5.6* | 0 | 1 | 4 | 1 | 4
O=C(Cc1ccccc1)Nc1ccc(N2CCOCC2)cc1N1CCOCC1 | 1 | 0 | 4 | 8 | nt | nt
C[C@@H]1CN(Cc2ccc3c(c2)CN(Cc2ccc4c(c2)CCO4)CCO3)C[C@H](C)O1 | 6.5* | 0 | -13 | -1 | 0 | 4
CC(=O)Nc1cccc(-c2cnc3ccc(NC4CCOCC4)nn23)c1 | 4.9* | 0 | 8 | -8 | 0 | 1
Cc1cccc(NS(=O)(=O)c2ccc(NS(=O)(=O)c3cccc([N+](=O)[O-])c3)cc2)c1 | -3 | 0 | 3 | 9 | nt | nt
CCN1CCN(C(=O)CN(C)S(=O)(=O)c2ccc(Cl)cc2)CC1 | 20* | 0 | -1 | 8 | 0 | -2
Cn1nnnc1SCc1nnc(-c2cccs2)o1 | 7.6* | 0 | -21 | 2 | 1 | 14
CC(C)CC(=O)N1CCN(C(=O)c2cccs2)CC1 | -1 | 0 | 6 | 7 | nt | nt
CCOC(=O)c1ccccc1NC(=O)c1cn(-c2ccc(F)cc2F)c(=O)c2ccccc12 | 6.7* | 0 | 0 | 7 | 0 | 8
COc1ccc(-n2nc3c(c2NC(=O)c2ccc(C)cc2)CS(=O)(=O)C3)cc1 | 5.4* | 0 | 6 | -2 | 1 | 4
Cc1cccc(C(=O)Nc2ccc(N3CCN(C(=O)C(C)C)CC3)cc2)c1 | 0 | 0 | -5 | -10 | nt | nt
CC(=NC1CC(C)(C)NC(C)(C)C1)c1c(C)[nH]n(-c2ccc([N+](=O)[O-])cc2)c1=O | 6.3* | 0 | 9 | 0 | -1 | -7
CN(C)c1ccc(NC(=O)CCN2C(=O)C3C4C=CC(C4)C3C2=O)cc1 (stereo not given) | 5.2* | 0 | -15 | -1 | 0 | -14
SMILES | GPR151 ag | FBW7 activator | TEAD-YAP inh | MITF primary | GPR151 confirm | GPR119 counter
COc1ccc(-c2noc(C3CCCN(C(=O)c4c(F)cccc4F)C3)n2)cc1OC (stereo not given) | 2 | 0 | 9 | -10 | nt | nt
COc1ccc(N2C(=O)/C(=C\c3sccc3C)C(=O)NC2=S)cc1 | -1 | 0 | -5 | 38 | nt | nt
COc1ccc(C2=NN(C(=O)c3cccs3)C(c3ccccc3F)C2)cc1OC (stereo not given) | 0 | 0 | -3 | -3 | nt | nt
CC1(C)CC(=O)C2=C(C1)OC1=C(C(=O)CC(C)(C)C1)C2c1cc(C(C)(C)C)c(O)c(C(C)(C)C)c1 | 1 | 0 | 0 | 8 | nt | nt
O=c1c2cn[nH]c2nc(SCc2cccnc2)n1-c1cccc(C(F)(F)F)c1 | -2 | 1 | 2 | 4 | nt | nt
Cc1ccc(Nc2nc(-c3ccncc3)cs2)c(C)c1 | 2 | 0 | -74 | 0 | nt | nt
CC(=O)c1c(C)nnn1-c1nonc1C | 5.1* | 1 | 8 | 15 | 1 | -4
O=C1/C(=c2\sc3nc4ccccc4n3c2=O)c2ccccc2N1Cc1ccccc1 | 7.2* | 0 | -9 | 0 | 0 | -12
CCN(C(=O)Cn1ncc2c(=O)oc3ccc(C)cc3c21)c1ccc(F)cc1 | 0 | 0 | 2 | 8 | nt | nt
CCCS(=O)(=O)c1c(S(=O)(=O)CCC)c2ccc(C(C)=O)cn2c1C(=O)c1ccc(OC)cc1 | 6.1* | 0 | -3 | -1 | 1 | 18
Nc1ccc(-n2ncnc2-c2cccc(-n3ncc4cc(Nc5ccccc5F)ccc43)c2)cc1 | 1 | 0 | -11 | 3 | nt | nt
O=C(C1CC12CCN(Cc1nc3ccccc3[nH]1)CC2)N1CCN(c2ccccc2)CC1 (stereo not given) | 0 | 0 | 1 | -6 | nt | nt
O=C1OC(c2ccc(Cl)cc2)=N/C1=C\c1coc2ccccc2c1=O | 1 | 0 | 2 | 5 | nt | nt
O=C1CC(c2ccccc2)Sc2nc3ccccc3n21 (stereo not given) | 1 | 0 | -33 | 5 | nt | nt
O=C(N/N=C/c1cccnc1)c1ccc(Br)o1 | -1 | 0 | -50 | 3 | nt | nt
Fc1ccc(-c2[nH]ncc2CCN2CCOCC2)cc1 | 9.9* | 0 | 10 | 0 | 1 | 6
CC(=O)Nc1ccc(NC(=O)C(Sc2ccccc2)c2ccccc2)cc1 (stereo not given) | 0 | 0 | -5 | -18 | nt | nt
O=C1CCCN1CCCNc1nc(-c2ccc(N3CCOCC3)nc2)nc2c1ncn2CCN1CCCC1=O | 0 | 0 | 2 | -6 | nt | nt
Brc1ccc(Nc2nc(-c3cccs3)cs2)cc1 | 0 | 0 | -55 | -2 | nt | nt
CCOC(=O)CSc1nc(Nc2cc(OC)cc(OC)c2)c2ccccc2n1 | 1 | 0 | -10 | -2 | nt | nt
Cc1ccc(CNc2ncnc3c2c(-c2ccccc2)cn3-c2ccc(Cl)cc2)cc1 | 8.4* | 0 | -1 | -11 | 0 | -2
